Measured values from the supplement of paper PMC4371806.
Over roughly 2,300 compounds, “plate-normalized OD600 growth (mean of duplicates)” has its median near 0.29; the lowest 2% begin near 0.22. This excerpt belongs to a sample that is enriched for the lowest values.

Tested on: Escherichia coli BW25113
Experiment: plate-normalized OD600 growth (mean of duplicates) (OD600 (normalized)); higher = more growth (less inhibition)
Details: 10 µM
Protocol: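 E. coli BW25113 in LB (100 µl, 96-well, no shaking) was exposed to 10 µM of each compound from a ~30,000-member library and grown at 37°C for 24 h or 15°C for 48 h, in duplicate. Growth was read as OD600 and the duplicate ODs were normalized across screening plates to correct plate-to-plate variation. Hits were >3σ below the mean OD600 at 15°C and <2σ below the mean at 37°C.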

| SMILES | plate-normalized OD600 growth (temperature: 15°C, 48 h) | plate-normalized OD600 growth (temperature: 37°C, 24 h) |
| --- | --- | --- |
| NC(=O)C1CCN(C(=O)c2ccco2)CC1 | 0.25 | 0.628 |
| N#CC1=C(N)Oc2n[nH]c(-c3cccs3)c2C12C(=O)Nc1ccc([N+](=O)[O-])cc12 (stereo not given) | 0.265 | 0.618 |
| N#CC(C(=O)Nc1cccc(C(F)(F)F)c1)C(=S)Nc1ccccc1Cl (stereo not given) | 0.254 | 0.644 |
| O=C(COc1ccc(/C=N/NC(=O)CO)cc1)NCC1CCCO1 (stereo not given) | 0.227 | 0.668 |
| Clc1cccc(Cl)c1/C=N/Nc1nncc(-c2ccccc2)n1 | 0.186 | 0.641 |
| CCN(CC)C(=O)NC(=O)c1c(C)cc(Cl)nc1Cl | 0.243 | 0.63 |
| CC(C)CC(=O)N(NC(=O)c1ccccc1)c1ccccc1 | 0.22 | 0.615 |
| CCc1c(C)nc2[nH]nc(-c3ccccc3C)n2c1=O | 0.245 | 0.626 |
| CCN=C(NCC)SC1CC(=O)N(c2ccc(C(=O)O)cc2)C1=O (stereo not given) | 0.246 | 0.617 |
| Nc1c(C(=O)c2ccc(Br)cc2)sc2nc(-c3ccccc3)cc(-c3ccccc3)c12 | 0.256 | 0.621 |
| O=C1C(Cl)=C(Oc2cc(Cl)c(Cl)cc2Cl)C(=O)c2ccccc21 | 0.211 | 0.613 |
| O=C(c1ccco1)N1CCC(c2ccccc2)C1 (stereo not given) | 0.201 | 0.642 |
| NC(N)=NS(=O)(=O)c1ccc(NC(=O)C2CCCCC2)cc1 | 0.256 | 0.628 |
| Cc1nnsc1C(=O)Nc1ccc(CN2CCS(=O)(=O)CC2)cc1 | 0.244 | 0.614 |
| COc1cc(S(=O)(=O)N2CCN(c3c(C)cccc3C)CC2)c(OC)cc1Cl | 0.253 | 0.617 |
| O=C(O)CCCN1C(=O)C(=O)C(=C(O)c2ccccc2)C1c1ccc(Br)cc1 (stereo not given) | 0.226 | 0.646 |
| O/N=C\c1sccc1Oc1ccccc1 | 0.254 | 0.635 |
| CC(=O)c1cnn(-c2ccccc2)c1C | 0.259 | 0.623 |
| CC(C)CSc1ncnc2scc(-c3ccccc3)c12 | 0.235 | 0.631 |
| N#Cc1cc(I)c(C#N)c(I)c1 | 0.198 | 0.616 |
| O=C(CNC(=O)C(c1ccccc1)c1ccccc1)N/N=C/c1ccc(-c2ccc(Cl)c(Cl)c2)o1 | 0.238 | 0.611 |
| CC(C)(C)n1ncc(N/N=C/c2ccc(Cl)cc2)c(Cl)c1=O | 0.238 | 0.605 |
| c1ccc(-c2cc3c(nn2)CCc2nonc2-3)cc1 | 0.27 | 0.648 |
| COc1ccc2[nH]c(C)c(CCNS(=O)(=O)c3cc(Cl)ccc3Cl)c2c1 | 0.249 | 0.606 |

| SMILES | plate-normalized OD600 growth (temperature: 15°C, 48 h) | plate-normalized OD600 growth (temperature: 37°C, 24 h) |
| --- | --- | --- |
| Cc1cccc(NC(=O)COc2ccccc2C(=O)NCCNc2ccc([N+](=O)[O-])cc2)c1 | 0.209 | 0.656 |
| C=CCn1c2ccccc2c2nnc(SCC(=O)Nc3ncccn3)nc21 | 0.245 | 0.599 |
| Cc1c(Br)sc2ccc(Cl)cc12 | 0.247 | 0.612 |
| CC(C)Nc1nc(Cl)nc(Nc2cccc(C(F)(F)F)c2)n1 | 0.262 | 0.62 |
| CC(=O)N(CC(=O)Nc1ccc(C)cc1)c1ccccc1 | 0.214 | 0.646 |
| CC(C)(C)OC(=O)NC(Cc1ccc(OCc2ccccc2)cc1)C(=O)O (stereo not given) | 0.26 | 0.615 |
| COc1c(Cl)cnc(Cl)c1C(N)=O | 0.265 | 0.636 |
| CSc1nc2sc(C)c(C)c2c(=O)n1-c1ccccc1 | 0.219 | 0.653 |
| O=C(COc1ccc(C(F)(F)F)cc1[N+](=O)[O-])Nc1cccc(C(F)(F)F)c1 | 0.264 | 0.633 |
| CC(C(=O)O)C(=O)c1cc(Cl)c(Cl)cc1Cl (stereo not given) | 0.215 | 0.63 |
| COc1ccc(-c2cc(C(F)(F)F)n3nc(C(=O)NC(C)(C)C)c(Cl)c3n2)cc1OC | 0.245 | 0.619 |
| COc1cc2c(cc1OC)C(C)N(S(=O)(=O)c1cn(C)c(C)n1)CC2 (stereo not given) | 0.245 | 0.611 |
| OCCCc1cccc(C(F)(F)F)c1 | 0.242 | 0.586 |
| O=C1NC(=O)c2cc(-c3ccc([N+](=O)[O-])cc3)ccc21 | 0.241 | 0.631 |
| COc1ccc(NC(=O)/C=C/c2cccc(Oc3ccccc3)c2)cc1 | 0.245 | 0.633 |
| Cc1oc(-c2ccccc2)cc1C(=O)N1CCN(c2ccc([N+](=O)[O-])cc2)CC1 | 0.265 | 0.667 |
| O=C(NC1Cc2ccccc2C1)c1cncc(Br)c1 | 0.281 | 0.658 |
| COc1ccc(/C=N/Nc2nnnn2-c2cccc3ccccc23)cc1OC | 0.253 | 0.627 |
| N/C(=N/OC(=O)c1ccccc1)c1ccc(-c2csnn2)cc1 | 0.252 | 0.6 |
| COc1cc(NC(=S)N2CCN(c3ccccc3OC)CC2)c(OC)cc1Cl | 0.231 | 0.614 |
| COCc1cc(C)nc2sc(C(=O)OC)c(N)c12 | 0.243 | 0.626 |
| Nc1c(C(=O)c2ccc(Br)cc2)sc2nc(-c3cccs3)cc(C(F)(F)F)c12 | 0.142 | 0.578 |
| COc1cc(O)ccc1/C=N/NC(=O)c1cccc([N+](=O)[O-])c1 | 0.248 | 0.614 |
| N#CCS(=O)(=O)c1cccs1 | 0.217 | 0.626 |

| SMILES | plate-normalized OD600 growth (temperature: 15°C, 48 h) | plate-normalized OD600 growth (temperature: 37°C, 24 h) |
| --- | --- | --- |
| Cc1cc2c(cc1C)CN(c1ccc(C(=O)N/N=C/c3ccccc3O)cc1)C2 | 0.25 | 0.63 |
| O=C(CSc1nc2ccccc2s1)Nc1cccn2cc(-c3ccccc3)nc12 | 0.263 | 0.614 |
| O=C1CC2(CCCC2)C(=O)N1CCNc1nccc(C(F)(F)F)n1 | 0.261 | 0.637 |
| C/C(=N/NC(=O)COc1cccc(Cl)c1)c1ccc(Cl)cc1 | 0.248 | 0.631 |
| CCOc1ccc(-n2nc3ccc(NC(=O)COc4ccccc4C)cc3n2)cc1 | 0.235 | 0.616 |
| CN(C)N=Nc1ccc(S(=O)(=O)NC(=O)Cc2ccccc2)cc1 | 0.24 | 0.612 |
| CCC(C)(C)C1CCc2sc3nc[nH]c(=O)c3c2C1 (stereo not given) | 0.248 | 0.626 |
| O=C(CSc1nc2ccccc2[nH]1)Nc1nc2ccccc2s1 | 0.244 | 0.604 |
| O=C(O)c1ccc(Br)c(NC(=O)C2C3C=CC(C3)C2C(=O)O)c1 (stereo not given) | 0.248 | 0.604 |
| NC(N)=Nc1nc(-c2cc(Cl)sc2Cl)cs1 | 0.242 | 0.607 |
| Cc1cc(C)c2nc3s/c(=C\c4ccccc4C(F)(F)F)c(=O)n3c2c1 | 0.249 | 0.593 |
| Cc1cc(C=Nc2ccc(Cl)c(O)c2)c(C)n1-c1ccc(Cl)cc1 | 0.248 | 0.605 |
| C/C(=N/OC(=O)c1ccc(Cl)cc1)c1ccc(F)cc1 | 0.236 | 0.601 |
| Cc1c(NC(=O)c2ccc(N)cc2)c(=O)n(-c2ccccc2)n1C | 0.248 | 0.629 |
| CC(C)(C)S(=O)(=O)/C(C#N)=C/N1CCCCC1 | 0.267 | 0.62 |
| COc1cccc(C2C3=C(CC(C)(C)CC3=O)OC(N)=C2[N+](=O)[O-])c1 (stereo not given) | 0.246 | 0.619 |
| NC(N)=NC(N)=Nc1ccccc1C(F)(F)F | 0.243 | 0.604 |
| O=C(O)c1cccc(S(=O)(=O)Nc2ccc(Cl)cc2)c1 | 0.257 | 0.625 |
| Cc1ccc2c(c1)N(CCO)C(C)(C)CC2C (stereo not given) | 0.211 | 0.651 |
| Cc1ccc(C=Nc2ccc(-c3ccc(N=Cc4ccc(C)o4)c(C)c3)cc2C)o1 | 0.224 | 0.622 |
| CC(Oc1ccccc1)C(=O)Nc1ccc(Cl)cc1 (stereo not given) | 0.222 | 0.64 |
| Cc1ccc(NC(=O)c2c3c(nc4ccccc24)CCCC3)cc1 | 0.239 | 0.614 |
